Assay outcomes from PubChem.
In the library only some 9% were active in any assay of this set; here they are far more common.
HP1b binding inh = HTS for Inhibitors of HP1-beta Chromodomain Interactions with Methylated Histone Tails; AID 540317, 2011; Potency, µM (doses to about 114 µM), hits mostly inhibitors; Chromobox protein homolog 1 (Homo sapiens), P83916; AlphaScreen HP1-beta / biotin-H3K9me3 peptide binding; hit rate 0.56% among 390,000; note: nearly all actives have a fitted effect of over 70% in size
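HP1-beta protein (50 nM final) preincubated 30 min at room temperature with biotinylated H3(1-18)K9me3 peptide (50 nM) in PBS pH 7.4, 0.01% Tween-20, then compound added for 30 min. AlphaScreen streptavidin donor/nickel chelate acceptor beads (10 ug/mL final), 30 min dark, luminescence read.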
JMJD2A Tudor = qHTS Assay for Inhibitors of JMJD2A-Tudor Domain | Lysine-specific demethylase 4A (Homo sapiens), O75164 | AlphaScreen JMJD2A-Tudor / H3K4me3 peptide binding | Potency, µM (top dose mostly 114 µM), usual class: inhibitors | hit rate 4.4% among 390,000 | AID 504339, 2011; note: nearly all actives have a fitted effect of over 50% in size
BAZ2B inh = qHTS Assay for Inhibitors of BAZ2B | AlphaScreen BAZ2B-H3K14Ac peptide displacement | Bromodomain adjacent to zinc finger domain protein 2B (Homo sapiens), Q9UIF8 | Potency, µM (top dose mostly 114 µM), most hits filed as inhibitors | hit rate 4.4% among 360,000; note: nearly all actives have a fitted effect of over 60% in size
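Complex of BAZ2B and biotin-H3K14Ac (50 nM apiece) forms over 30 min at RT, then faces library compounds up to 110 uM for another 30 min; AlphaScreen beads added, 20 min dark incubation, luminescence read.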
G9a inh = qHTS Assay for Inhibitors of Histone Lysine Methyltransferase G9a; Histone-lysine N-methyltransferase EHMT2 (Homo sapiens), Q96KQ7; G9a H3K9 monomethylation, AlphaScreen, 2 h; Potency, µM (top dose mostly 102 µM), hits mostly inhibitors; hit rate 8.8% among 350,000; AID 504332, 2011; note: nearly all actives have a fitted effect of over 75% in size
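AlphaScreen read-out: biotin-H3K9 peptide (500 nM) methylation by 20 nM enzyme with 20 uM SAM, 2 h at room temperature after 15 min compound preincubation; anti-monomethyl H3K9 antibody plus donor/acceptor beads, 10 min dark.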
ALOX12 inh = Primary qHTS assay for inhibitors of human arachidonate 12S-lipoxygenase (ALOX12): Round 2 | hit rate 1.1% among 580,000 | Polyunsaturated fatty acid lipoxygenase ALOX12 (Homo sapiens), P18054 | Potency, µM (top dose mostly 108 µM), hits mostly inhibitors | purified 12hLO, xylenol orange hydroperoxide absorbance
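Purified human 12hLO at 150 nM in 25 mM Hepes, 0.01% Triton X-100, pH 7.0, preincubated 15 min at room temperature with compound. Reaction started with 40 uM arachidonic acid, 30 min at room temperature. Hydroperoxide measured by Fe-xylenol orange, 573/405 nm absorbance ratio.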
PLK1 PBD inh = qHTS for Inhibitors of PLK1-PDB (polo-like kinase 1 - polo-box domain): Primary Screen; Serine/threonine-protein kinase PLK1 (Homo sapiens), P53350; Plk1 PBD binding of FITC phosphopeptide, fluorescence polarization; Potency, µM, most hits filed as inhibitors; hit rate 2.8% among 360,000; note: series mostly up to about 57 µM; nearly all actives have a fitted effect of over 65% in size
Target sequence (P53350 whole entry, looked up, the tested form may be a part): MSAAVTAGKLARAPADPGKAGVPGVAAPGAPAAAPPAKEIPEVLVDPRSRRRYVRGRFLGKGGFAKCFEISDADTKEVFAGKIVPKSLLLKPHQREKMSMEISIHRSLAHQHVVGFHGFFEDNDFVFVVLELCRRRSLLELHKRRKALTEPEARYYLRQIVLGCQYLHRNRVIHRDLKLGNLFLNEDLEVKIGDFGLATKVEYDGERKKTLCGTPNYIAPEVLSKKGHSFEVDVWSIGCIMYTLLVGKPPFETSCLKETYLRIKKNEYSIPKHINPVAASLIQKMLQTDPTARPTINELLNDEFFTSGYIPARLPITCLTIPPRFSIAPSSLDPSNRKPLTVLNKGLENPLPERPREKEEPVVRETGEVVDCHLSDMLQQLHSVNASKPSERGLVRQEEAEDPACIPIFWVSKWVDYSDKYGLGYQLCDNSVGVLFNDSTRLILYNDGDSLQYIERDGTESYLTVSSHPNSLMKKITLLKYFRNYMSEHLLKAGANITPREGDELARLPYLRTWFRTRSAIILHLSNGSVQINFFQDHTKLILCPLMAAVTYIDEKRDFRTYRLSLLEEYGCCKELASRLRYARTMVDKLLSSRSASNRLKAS
Hits are given with their value; i = inactive; ? = inconclusive; nt = not tested or not shown; [ ] = dose if it differs, or a comment. Calls come from the whole dose curve; as a rule, active = well fitted curve in the direction sought with a large enough effect; inconclusive = small, poorly fitted or top-dose-only effect, or another doubt; inactive = no such curve, though single readings can be large; an effect the other way counts as inactive or inconclusive.

SMILES | HP1b binding inh | JMJD2A Tudor | BAZ2B inh | G9a inh | ALOX12 inh | PLK1 PBD inh
CCCn1c(=O)c(C(=O)NCc2ccccc2)c(O)c2ccccc21 | i | ? | i | i | i | 12µM
CC1(C)CC(Nc2ccc(Nc3ccccc3)cc2)CC(C)(C)N1 | ? | 45µM | 35µM | ? | ? | i
Cc1c(C)n(CCCN(C)C)c2ncnc(NCc3ccccc3)c12 | i | ? | i | 79µM | i | i
Cc1nn2c(c1-c1ccnn1C(C)C)N(Cc1ccc(C(=O)O)s1)CCC2 | nt | nt | nt | nt | 28µM | nt
O=C(NCc1ccccc1)C1(C(F)(F)F)C/C(=C/Cc2ccccc2)CCCO1 (configuration not stated) | i | i | nt | nt | nt | nt
CC(=O)N1CCC(=NNc2ccnc3cc(Cl)ccc23)CC1 | i | i | ? | 28µM | ? | i
CCCCCNC(=O)Cc1c[nH]c2ccccc12 | nt | nt | nt | nt | i | nt
CC1=C(C(N)=O)C(c2ccccn2)n2nc(SCc3ccccc3)nc2N1 (configuration not stated) | i | i | i | ? | i | i
CCN(Cc1ccc(Br)s1)C(=O)c1cnc(C)cn1 | nt | nt | nt | nt | i | nt
CCCCCC(=O)N1C[C@@H](O)[C@H](n2cc(C3CC3)nn2)C[C@@H]1c1ccccc1 | nt | nt | nt | nt | i | i
COC(=O)c1[nH]c(C)c(/C(O)=C2\C(=O)C(=O)N(CCN3CCOCC3)C2c2ccc(C)o2)c1C (configuration not stated) | i | ? | i | 45µM | ? | i
CCN(CC)S(=O)(=O)c1ccc2c(c1)nc(SCC(=O)Nc1ccc(F)cc1)n2CC | nt | nt | nt | nt | i | nt
Cc1ccc(Nc2nc(N)nc(CSc3nnnn3-c3ccccc3)n2)cc1 | i | 89µM | ? | i[12.7 µM] | i | i
COC(=O)N1CCCCC12Cc1ccccc1NC2=O (configuration not stated) | nt | nt | nt | nt | i | nt
O=C(CCC(=O)c1ccc(Cl)s1)Nc1ncccc1O | i | 56µM | 56µM | ? | ? | i
Cc1nc(C)c(-c2csc(Nc3ccc(S(N)(=O)=O)cc3)n2)s1 | i | i | i | ? | i | i
CCC(=C(c1ccc(OC)cc1)c1ccc(OC)cc1)c1cn(CC(O)CN2CCN(C)CC2)c2ccccc12 (configuration not stated) | 50.1µM | 28.2µM | 44.7µM | 39.8µM | ? | i
Cc1ccccc1NC(=O)C1c2cccc[n+]2CC(=O)N1c1c(C)cccc1C (configuration not stated) | ? | 50µM | 45µM | 5.6µM | ? | ?
CC(C)c1onc(C(=O)NCCc2ccccc2)c1[N+](=O)[O-] | i | i | i | 50.1µM | i | i
COc1ccc(NC(=O)C(c2ccc(OC)cc2)N(C)C(=O)CNC(C)=O)cc1 (configuration not stated) | i | ? | i | i[0.0925 µM] | i | ?
CC(NCc1ccc(OCc2ccc(Cl)cc2)cc1)C(O)c1ccccc1 (configuration not stated) | i | i | i | ? | ? | i
Cc1cccc2nc(-c3ccccn3)c(Nc3ccccc3)n12 | i | 40µM | 8.9µM | i | i | nt
COc1ccc(Nc2nnc(SC(C(=O)Nc3cc(C)ccc3C)c3ccccc3)s2)cc1 (configuration not stated) | i | i | i | 50µM | ? | i
O=C(CN1C(=O)c2ccccc2C1=O)NCc1ccc(F)cc1 | i | ? | ? | i | i | 7.5µM
O=C(NCC(c1ccco1)N1CCc2ccccc2C1)C(=O)Nc1ccccc1 (configuration not stated) | i | i | i | 50µM | i | i
COc1cccc2cc(-c3ccnc(N)n3)oc12 | i | i | i | i | i | i
Cn1c(=O)c2c(nc(Br)n2CC(=O)C23CC4CC(CC(C4)C2)C3)n(C)c1=O | i | ? | i | i | i | i
CC(C)(O)C#Cc1ccc(C(=O)NCc2cccs2)s1 | i | i | i | i | i | i
